What all share (experiment): PBM binding z-score (relative to random genomic background probes); higher = stronger binding; sequences stand for … in GC…GCGATTGACAGCGTAGAATGAAGG
Experiment [1] concerns FXR:RXRa (NR concentration 270 nM, RXRa partner concentration 90 nM). In short, it runs like this: (§1)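 Binding z-scores take random background probes as their reference. They come from custom Agilent 4×180K protein-binding microarrays incubated 1 h with ligand-free nuclear receptor dimers, with antibodies against each partner (one per run) detecting binding. Scanned fluorescence was regression-normalized.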

Experiment [2] has as its system LXRa:RXRa (NR concentration 270 nM, RXRa partner concentration 90 nM). The method, boiled down: as §1
The subject of experiment [3] is LXRa homodimer (NR concentration 270 nM). In short, it runs like this: as §1
The subject of experiment [4] is LXRb:RXRa (NR concentration 270 nM, RXRa partner concentration 90 nM). In short, it runs like this: as §1
Experiment [5] relates to LXRb homodimer (NR concentration 270 nM). The method, boiled down: as §1
Experiment [6] deals with PPARa:RXRa (NR concentration 270 nM, RXRa partner concentration 90 nM). In short, it runs like this:
as §1

Experiment [7] relates to PPARg:RXRa (NR concentration 180 nM, RXRa partner concentration 90 nM). The method, boiled down:
as §1

Experiment [8] deals with PPARg:RXRa 270nM:90nM, anti-RXR (NR concentration 270 nM, RXRa partner concentration 90 nM). The method, boiled down: as §1
In experiment [9] the test system is PPARg:RXRa 30nM:10nM, anti-RXR (NR concentration 30 nM, RXRa partner concentration 10 nM). In short, it runs like this:
as §1

Experiment [10] has as its system PPARg:RXRa 90nM:30nM, anti-RXR (NR concentration 90 nM, RXRa partner concentration 30 nM). In short, it runs like this: as §1
The subject of experiment [11] is PPARg:RXRa DBDmut IVT, anti-RXR (DBD mutation: RXRa K156A/R161A, NR concentration 270 nM, RXRa partner concentration 90 nM). The method, boiled down: as §1
The test system of experiment [12] is PPARg:RXRa IVT, anti-PPARg (NR concentration 270 nM, RXRa partner concentration 90 nM). In short, it runs like this:
as §1

Experiment [13] relates to PPARg DBDmut:RXRa IVT, anti-PPARg (DBD mutation: PPARg1 K132A/R137A, NR concentration 270 nM, RXRa partner concentration 90 nM). The method, boiled down:
as §1

For experiment [14], the system named is PPARg DBDmut IVT, anti-PPARg (DBD mutation: PPARg1 K132A/R137A, NR concentration 270 nM). In short, it runs like this: as §1
In experiment [15] the test system is PPARg homodimer (NR concentration 180 nM). The method, boiled down: as §1
For experiment [16], the system named is PXR:RXRa (NR concentration 270 nM, RXRa partner concentration 90 nM). In short, it runs like this: as §1
Experiment [17] relates to PXR homodimer (NR concentration 270 nM). The method, boiled down: as §1
Experiment [18] deals with RARa:RXR (NR concentration 270 nM, RXRa partner concentration 90 nM). The method, boiled down:
as §1

Experiment [19] concerns RARa homodimer (NR concentration 270 nM). The method, boiled down:
as §1

For experiment [20], the system named is RARb:RXRa (NR concentration 270 nM, RXRa partner concentration 90 nM). The method, boiled down:
as §1

Take CTACCAAGTTGAACAAGGTCGTTGATTACTATTC: the PBM binding z-score in experiment [1] turned out to be 1.16; in experiment [2], 1.41; in [3], 0.853; in experiment [4], 1.91; in [5] it was 0.134; in [6], 1.73. For the same sequence, the PBM binding z-score in experiment [7] was found to be 0.0728; in experiment [8], 0.171; in [9] it was 0.12; in experiment [10], 0.362; in experiment [11], 0.743; in [12], 0.688. For the same sequence, the PBM binding z-score was 0.967 in [13]; 0.704 in experiment [14]; 1.45 in experiment [15]; 2.65 in [16]; 4.18 in experiment [17]; 1.96 in experiment [18]. Besides, the PBM binding z-score in experiment [19] came out at 1.44; in experiment [20], 1.29.

In the case of ACAGACAGGTGATGAAGGTAACCCAGGCTATCAT, the PBM binding z-score was -0.0743 in [1]; -0.103 in [2]; -0.116 in [3]; -0.241 in [4]; -0.475 in experiment [5]; 0.302 in experiment [6]. Besides, the PBM binding z-score in [7] was 0.814; in [8], 0.0501; in experiment [9], 0.126; in experiment [10], -0.204; in [11], -0.12; in [12], 0.789. Besides, the PBM binding z-score is 0.463 in [13]; 0.0514 in [14]; 0.225 in [15]; -0.103 in experiment [16]; -0.0491 in experiment [17]; 0.412 in experiment [18]. For the same sequence, the results for the PBM binding z-score in experiment [19] and in experiment [20] were -0.333 and 0.413, respectively.

As for TAACCAAGGTGAAAGGTCGTTGATGCACGCCTTG, the PBM binding z-score was 3.72 in [1]; 3.34 in experiment [2]; 0.422 in experiment [3]; 2.69 in experiment [4]; 0.0179 in [5]; 5.18 in experiment [6]. Moreover, the PBM binding z-score was 8.43 in experiment [7]; 8.06 in experiment [8]; 8.2 in experiment [9]; 8.96 in experiment [10]; 2.51 in experiment [11]; 4.83 in experiment [12]. Besides, the PBM binding z-score in experiment [13] was found to be 0.621; in experiment [14], 0.876; in [15], 2.72; in experiment [16] it was 4.25; in experiment [17] it was 0.689; in experiment [18], 6.11. Also, the PBM binding z-score in experiment [19] turned out to be 0.504; in experiment [20], 3.15.

As for GCTGCTAGGTCAACTGATGGGCAGCTAAAGCTCG, the PBM binding z-score in experiment [1] was 3.7; in [2] it was 2.69; in experiment [3] it was -0.419; in experiment [4], 1.48; in experiment [5], -0.413; in [6], 3.25. Also, the PBM binding z-score in experiment [7] came to 2.39; in experiment [8], 3.09; in [9], 0.29; in experiment [10], 1.62; in experiment [11], 4.79; in experiment [12] it was 4. The PBM binding z-score in experiment [13] is -0.683; in experiment [14], -0.478; in experiment [15], 0.434; in [16], 1.1; in [17], -0.949; in experiment [18], 1.93. In addition, the PBM binding z-score in experiment [19] was -0.663; in [20], 4.1.

With CCTACTGGGCCACGAAAGGTCAGTGATTCAGTGA, the PBM binding z-score was 1.7 in [1]; 3.12 in experiment [2]; 1.41 in experiment [3]; 2.24 in experiment [4]; -0.661 in [5]; 3.53 in experiment [6]. The PBM binding z-score amounted to 3.77 in experiment [7]; 3.87 in experiment [8]; 1.03 in experiment [9]; 2.79 in [10]; 4.86 in experiment [11]; 5.84 in [12]. The PBM binding z-score in experiment [13] is 1.69; in experiment [14], 0.78; in experiment [15], 3.12; in [16] it was 3.42; in experiment [17], 0.0598; in experiment [18], 3.82. The values for the PBM binding z-score in experiment [19] and in experiment [20] were 1.31 and 3.81, respectively.

For CCTTACGGGCCACTGACAGGTTATAGCATTTGGA, the PBM binding z-score in experiment [1] is -0.0975; in [2] it was -0.00158; in experiment [3], 0.136; in experiment [4], -0.0299; in experiment [5], -0.59; in experiment [6], 0.315. For the same sequence, the PBM binding z-score in [7] is 0.415; in experiment [8], 0.0355; in [9], -0.0145; in experiment [10] it was -0.254; in experiment [11] it was 0.882; in experiment [12], 0.315. The PBM binding z-score in experiment [13] was -0.753; in experiment [14], -0.329; in experiment [15], 0.129; in experiment [16], -0.136; in experiment [17] it was -0.0803; in experiment [18], 0.247. Moreover, the PBM binding z-score came to 0.161 in [19] and 0.69 in experiment [20].

For the sequence GGAACGAGGGCGAAGTTGATAGCATCTGTCGACG, the PBM binding z-score was -0.55 in [1]; -0.447 in experiment [2]; -0.49 in experiment [3]; -0.637 in experiment [4]; -0.922 in [5]; 1.42 in experiment [6]. Also, the PBM binding z-score in [7] turned out to be 2.91; in [8] it was 4.71; in [9], 1.93; in experiment [10] it was 4.02; in [11] it was 1.27; in [12], 1.23. The PBM binding z-score in [13] is 0.2; in [14], -0.848; in experiment [15] it was 0.0285; in [16] it was -0.347; in [17] it was -0.365; in experiment [18] it was -0.254. The PBM binding z-score in [19] was -0.834; in experiment [20], 0.606.

The record behind these values is the supplement of paper PMC6555819.
